# Source: PubChem
# EWS-Fli inh = inhibitors of EWS/Fli oncoprotein transcriptional activity; actives 0.67% (n = 350,000); inhibition, % at 12.6 µM; A673 NR0B1-luciferase reporter, viability-normalised;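 active = mean inhibition of at least 50% after viability correction, with every replicate also passing that limit; inconclusive = mean reaches 50% but only one of two replicates passes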;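 note: firefly luciferase signal divided by Alamar Blue viability fluorescence both relative to DMSO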
# PAX8 inh HTS = lowers PAX8-driven luciferase in RMG-I cells; RMG-I TPO-luciferase reporter, SteadyGlo, 24 h; inhibition, % at 12.6 µM; actives 1.2% (n = 360,000);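 active = mean replicate inhibition at least 60% with every replicate also reaching 60%; inconclusive = only one of the two criteria is met; inactive = mean below 60% and not all replicates reaching 60%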;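 note: luciferase light reporting Pax8 driven TPO promoter activity; plate controls were median of neutral control wells for no effect and mitoxantrone controls for full effect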
# LGR2 inh = inhibitors of bursicon-induced Drosophila LGR2 receptor cAMP signaling; HEK293 LGR2, CRE-luciferase, bursicon-stimulated, 4 h; inhibition, % at 9.99 µM; actives 0.35% (n = 380,000);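 active = drop in luminescence signal, shown as inhibition above about 50% in the replicate tests, limit read from the data, passing the limit was not always enough; inconclusive = probably only some replicates passing the limit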;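 note: agonist challenge used bursicon conditioned medium at about half maximal strength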
# Shn3 inh set2 = Schnurri-3 reporter inhibition in Clone20 osteoblasts | Clone20 osteoblast Shn3 3'UTR firefly luciferase, 24 h | inhibition, % at 12.5 µM | actives 0.52% (n = 360,000) | AID 588674;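 active = mean inhibition of at least 75% with every replicate also reaching 75%; inconclusive = mean inhibition at least 75% but some replicate below; inactive = mean inhibition below 75%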;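 note: 0% = median of neutral control wells and 100% = pilot-screen positive control compound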
# LMP1 NFkB inh = inhibitors of Epstein-Barr LMP1-induced NF-kappaB reporter; LMP1-induced NF-kappaB luciferase reporter cells, luminescence; inhibition, % at 12.5 µM; actives 0.69% (n = 350,000); AID 504558; in the data active = inhibition above about 41%; inconclusive = no clear call, values can overlap the other calls;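 note: 0% = neutral control wells and 100% = reference inhibitor control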
# MITF TRPM1 inh = inhibitors of MITF-driven TRPM1 promoter in melanoma cells | SK-MEL-5 TRPM1 promoter luciferase, 24 h | inhibition, % at 12.5 µM | actives 0.83% (n = 330,000);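 active = mean inhibition across replicates of 60% or more, whatever share of single replicates reaches that level; inconclusive = some that reach 60%, reason not given; inactive = mean inhibition across replicates below 60%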
# * marks the source's active call; other numbers are inactive results; ? = inconclusive; / = no result given; ! = not active in a repeat. Sampled rows, rich in hits. Any-hit rate of the full collection: about 2.2%.
SMILES,EWS-Fli inh,PAX8 inh HTS,LGR2 inh,Shn3 inh set2,LMP1 NFkB inh,MITF TRPM1 inh
Cc1nc(CSc2nnc(C)s2)cs1,-11.0,85.1*,8.0,10.3,3.8,-4.4
O=C(Cc1ccncc1)N1C[C@@H]2N[C@H](C1)C2c1ccc(-c2ccccc2)cc1 (some centres not stated),2.5,-3.5,-11.7,/,/,/
CCN(CC(=O)NCc1ccc(F)cc1)CC(=O)Nc1cc(S(=O)(=O)N(C)C)ccc1C,7.9,-2.6,-2.7,8.6,43.6*,7.8
CCNC(=O)C1CCCN(C(=O)c2ccc(F)c(Cl)c2)CC1 (configuration not stated),-6.2,76.3*,-3.5,3.4,/,/
OC(CCCN1CCCCC1)(c1ccccc1)c1ccccc1,3.5,-1.7,-9.5,-2.8,88.7*,-0.6
CC1(C(=O)NCc2ccc(F)c(F)c2)Cc2c(-c3cccc(C(N)=O)c3)ccnc2O1 (configuration not stated),21.0,12.0,-13.7,11.7,/,/
CCNC(=O)[C@H]1[C@H](CO)[C@H]2Cn3c(ccc(-c4ccccc4F)c3=O)[C@@H]1N2S(C)(=O)=O,16.4,/,-0.7,/,/,/
O=C(N/N=C\c1cc(Br)cs1)c1ccncc1,-3.5,-0.2,-4.0,-4.0,-3.5,-2.2
C[C@H]1CN([C@@H](C)CO)C(=O)Cc2cc(NC(=O)CCN3CCOCC3)ccc2O[C@H]1CN(C)Cc1ccc(C(F)(F)F)cc1,60.0*,-2.1,6.9,/,/,/
COc1cccc(C#Cc2ccc([C@H]3[C@@H](CO)N4C(=O)CN(C(C)=O)C[C@H]34)cc2)c1,/,/,24.8,/,/,/
Cc1ccc(C)c2sc(NC(=O)C3CC3)nc12,0.0,/,-31.7,-2.4,-2.3,/
COC(=O)C1=C(C)N(Cc2cccc(C(F)(F)F)c2)C(=NCc2cc(OC)c(OC)c(OC)c2)NC1c1ccccc1 (configuration not stated),9.4,7.4,4.4,/,/,/
COc1cccc(C#Cc2ccc([C@H]3[C@@H](CO)N(C(=O)C4CCCC4)[C@H]3C#N)cc2)c1,2.4,82.2*,3.4,/,/,/
O=C1CN(C(=O)c2ccc(F)c(S(=O)(=O)N3CCOCC3)c2)c2ccccc2N1,3.5,1.1,-7.2,31.5,46.1*,-3.1
CC(C)c1cccc(NC(=O)C[C@H]2CC[C@H]3[C@@H](COc4ccc(NC(=O)NCc5ccccc5)cc4C(=O)N3C)O2)c1,1.5,63.5*,15.0,/,/,/
Oc1ccc(C[C@@H](CN2CCCC2CN2C(=S)NC[C@@H]2Cc2ccccc2)N2C[C@H](Cc3ccccc3)N(CC3CCCCC3)C2=S)cc1 (some centres not stated),16.7,18.8,-13.0,/,/,/
Cc1cc(C(=O)N/N=C/c2cc(N=Nc3ccccc3)ccc2O)n[nH]1,/,/,/,86.7*,-9.9,41.5
CO[C@@H]1CN(C)C(=O)c2cc(NC(=O)NC3CCCCC3)ccc2OC[C@H](C)N(CCc2ccccc2)C[C@H]1C,8.5,/,36.7,/,/,/
C[C@@H]1CN([C@H](C)CO)C(=O)c2cc(NC(=O)Nc3ccccc3)ccc2O[C@@H](C)CCCCO[C@H]1CN(C)C(=O)c1ccccc1,15.2,2.1,-1.6,/,/,/
Cn1c(=O)c2[nH]c(CCCCCCCCc3nc4ccccc4[nH]3)nc2n(C)c1=O,-4.3,8.9,21.5,85.6*,20.9,2.9
O=C(NCc1cccnc1)/C(=C/c1ccc(-c2ccc(Cl)cc2)o1)S(=O)(=O)c1ccccc1,69.0*,/,99.0*,91.7*,-51.7,93.1*
COC(=O)C(CC#Cc1ccc2c(c1)[C@]1(C(=O)N2)[C@H](c2ccc(O)cc2)N2[C@H](c3ccccc3)[C@H](c3ccccc3)OC(=O)[C@H]2[C@@H]1C(=O)N1CCc2cc(OC)c(OC)cc2C1)C(=O)OC,14.2,12.1,/,/,/,/
Cc1ncc(CO)c2c1Oc1nc(-c3ccccc3)nc(SCC(=O)Nc3cccc(O)c3)c1C2,-0.4,28.3,5.3,-2.5,9.6,4.0
CCCNC(=O)[C@H]1[C@H](CO)[C@H]2Cn3c(ccc(-c4cccc(C(=O)N(C)C)c4)c3=O)[C@@H]1N2,-8.8,-12.8,13.2,/,/,/
COCC(=O)N(C)C[C@@H]1Oc2cc(C#CC3CCCC3)ccc2S(=O)(=O)N([C@H](C)CO)C[C@@H]1C,-9.5,/,-1.6,/,/,/
SMILES,EWS-Fli inh,PAX8 inh HTS,LGR2 inh,Shn3 inh set2,LMP1 NFkB inh,MITF TRPM1 inh
CC(C)C[C@H](NC(=O)c1nc[nH]c1C(=O)N[C@@H](CC(C)C)C(=O)OC(C)(C)C)C(=O)OC(C)(C)C,24.2,65.9*,-1.9,45.7,1.7,/
C/C(=N\OC(=O)c1ccc(Br)cc1)c1ccccn1,-0.1,-5.9,12.0,18.7,-3.0,1.8
CO[C@@H]1CN(C)C(=O)c2cc(NC(=O)C3CCC3)ccc2OC[C@H](C)NC[C@H]1C,-1.3,-12.7,33.8,/,/,/
COc1ccc(S(=O)(=O)Nc2ccc3c(c2)C(=O)N([C@H](C)CO)C[C@@H](C)[C@H](CN(C)CC2CCCCC2)OCCCC[C@@H](C)O3)cc1,4.9,18.7,11.9,/,/,/
CCCC#Cc1ccc2c(c1)O[C@@H](CN(C)Cc1ccc3c(c1)OCO3)[C@@H](C)CN([C@H](C)CO)S2(=O)=O,32.6,/,3.1,/,/,/
CN1C(=O)c2cc(NC(=O)Cc3cccs3)ccc2OC[C@@H]2O[C@@H](CC(=O)NCc3ccc(-c4ccccc4)cc3)CC[C@H]21,70.9*,66.2*,/,/,/,/
COc1ccc(NC(=O)N2CCCCN3[C@H](C2)[C@H](c2ccc(C#Cc4ccccc4)cc2)[C@@H]3CO)cc1,2.8,17.1,/,/,/,/
Oc1ccc(Cl)c2cccnc12,21.4,14.9,1.2,29.6,5.5,34.7
COC(=O)C1=C(C)N(Cc2cccc(C(F)(F)F)c2)C(=NCc2cc(OC)c(OC)c(OC)c2)NC1c1cccc(F)c1 (configuration not stated),16.9,34.4,12.7,/,/,/
N#Cc1nc(Nc2cc(F)cc(F)c2)c2ncn(CC(F)F)c2n1,-66.3,-104.4,-46.2,-45.2,-18.5,-57.2
COC(=O)C1=C(C)N(Cc2ccccc2)C(=NCc2cccc(C(F)(F)F)c2)N[C@H]1c1cccc(F)c1,38.8,59.5,-8.3,-3.8,8.4,93.6*
COCC#Cc1ccc2c(c1)O[C@H](CN(C)C(=O)NC(C)C)[C@@H](C)CN([C@H](C)CO)S2(=O)=O,-5.8,/,9.0,/,/,/
C[C@H]1CN([C@@H](C)CO)C(=O)c2cc(NC(=O)CCCCCC(=O)Nc3ccccc3N)ccc2O[C@@H]1CN(C)S(=O)(=O)c1ccccc1,4.9,-18.7,-1.4,/,/,/
CC[n+]1c(/C=C2\Sc3ccccc3N2C)ccc2cccc(C)c21,44.0,61.3*,81.3*,89.0*,-13.7,104.0*
O=C(CNc1cccc([N+](=O)[O-])c1)N/N=C/c1ccc([N+](=O)[O-])o1,25.7,49.4,/,17.5,-11.2,77.9*
COc1ccc(-c2ccc3c(c2)[C@H]2[C@H](CCN2C(=O)Cc2cccnc2)[C@H](CO)N3C)cc1,6.5,85.6*,/,/,/,/
O=C(CN1C(=O)c2ccccc2S1(=O)=O)c1ccc(O)c(O)c1,22.1,-4.1,4.4,/,23.1,17.0
CC1CCN(CCOc2ccc(OCc3ccccc3)cc2)CC1,-22.3,118.4*,-18.7,-28.2,-4.8,-52.8
CCSc1nsc(NC(=O)Nc2cccc(F)c2)n1,-24.7,90.4*,-0.6,43.3,25.0,42.9
COc1ccc(CN(C)C[C@H]2Oc3ccc(NC(=O)NC4CCCCC4)cc3CC(=O)N([C@H](C)CO)C[C@@H]2C)cc1,/,/,-5.1,/,/,/
